Results filed as inconclusive are left out. The source made the active and inactive calls. The call rests on the fitted dose curve; in most records, active means well fitted inhibition curve with a large enough effect; inconclusive means small, poorly fitted or top-dose-only effect; inactive means flat fitted curve, though single readings scatter.
Tested on: NIH3T3
Experiment: qHTS assay to identify novel small-molecules to repurpose for Merkel cell carcinoma treatment (AID 1296009); further: nearly all actives have a fitted effect of over 60% in size
Details: MCC and control cell lines, CellTiter-Glo viability, 72 h; at 44.8 µM (top of the series) unless noted
Source text: MCC is a rare and aggressive neuroendocrine skin cancer with limited treatment options. Approximately 80% of MCCs have the Merkel cell polyomavirus (MCPyV) DNA integrated into the host genome (virus-positive: VP-MCC) and viral oncogenes drive oncogenesis. The remaining MCCs are virus-negative (VN-MCC) and are caused by UV mutagenesis. To identify novel treatments for VP-MCC and/or VN-MCC we screened three VP-MCC cell lines (WAGA, MKL-1, MKL-2), three VN-MCC cell lines (MCC-13, MCC-26, UISO), and four immortalized, non-transformed control cell lines (HaCaT, HEK293T, CRL7250, NIH-3T3) against ~2,400 compounds in the NCGC Pharmaceutical Collection (NPC) and ~1,900 compounds in the Mechanism Interrogation PlatE (MiPE). Using cell viability as a readout (CellTiter-Glo assay) we found both overlapping and distinct drugs that can be repurposed for the treatment of VP-MCC and VN-MCC.
A high-throughput screen was conducted in 1536-well white flat bottom plates (Corning) on a Kalypsys robotic system. Cell lines WAGA, MKL-1, MKL-2, MCC-13, MCC-26, UISO, HaCaT, HEK293T, CRL7250, and NIH-3T3 were screened against 2 small molecule annotated drug libraries NPC and MIPE in dose response (8 and 11 pt. respectively) measuring cell viability after 72 hours of incubation. […] A 1,536 pintool (Kalypsys) was used to transfer 23 nL of compound in DMSO to the 1,536-well assay plates. After 72 hr incubation at 37 degree celsius, 2.5 uL of CellTiter-Glo (Promega) was dispensed into each well using a BiorapTR. Plates were incubated at room temperature for 10 min, transferred to a ViewLux (PerkinElmer) and the luminescence was recorded using an exposure time of 2 seconds. Relative luminescence units (RLUs) were normalized to in-plate controls (no cells as a positive (cytotoxicity) control, DMSO as negative control) and the normalized data was processed using NCATS in-house software.

Row | Compound | outcome
1 | O=C1NCc2nc3ccccc3c(=O)n2C1Cc1c[nH]c2ccccc12 (stereo not given) | inactive
2 | CNC(=O)O[C@H]1COc2ccc(N3CCN(C4COC4)CC3)cc2[C@@H]1NC(=O)c1ccc(F)cc1 | inactive
3 | CC[C@H]1OC(=O)C[C@@H](O)[C@H](C)[C@@H](O[C@@H]2O[C@H](C)[C@@H](O)[C@H](N(C)C)[C@H]2O)[C@@H](CCN2C[C@H](C)C[C@H](C)C2)C[C@@H](C)C(=O)/C=C/C(C)=C/[C@@H]1CO[C@@H]1O[C@H](C)[C@@H](O)[C@@H](OC)[C@H]1OC | inactive
4 | CCN(c1cc(C#CCN2CCOCC2)cc(C(=O)NCc2c(C)cc(C)[nH]c2=O)c1C)C1CCC(N(C)CCOC)CC1 (stereo not given) | inactive
5 | Cc1cc(C)c(S(=O)(=O)N(Cc2ccc(-c3cccc(S(C)(=O)=O)c3)cc2)Cc2ccc(C(F)(F)F)o2)c(C)c1 | inactive
6 | C#Cc1cnc2[nH]c(=O)n(C(CC)CC)c2n1 | inactive
7 | COC(=O)C1=COC(OC2OC(CO)C(O)C(O)C2O)C2C1CC(OC(=O)C(O)CC(=O)O)C2C (stereo not given) | inactive [at 17.4 µM]
8 | C=CC1(C)CC2=CCC3C(C)(C(=O)O)CCCC3(C)C2CC1OC(C)=O (stereo not given) | inactive
9 | COC12CC3C(C(C)C1=CC(=O)O2)C(O)C(OC(C)=O)C1C(C)(C)C(OC(C)=O)CCC31C (stereo not given) | inactive [at 17.4 µM]
10 | FC(F)(F)c1cc(C(F)(F)F)c2ccc3nc(-c4nnco4)cn3c2n1 | inactive
11 | C=C(C)[C@@H](C)[C@H]1O[C@]23C[C@]4(CO2)C(CCC2[C@@]5(C)CC[C@H](O[C@@H]6OC[C@H](O)[C@H](O[C@@H]7O[C@H](CO)[C@@H](O)[C@H](O)[C@H]7O)[C@H]6O[C@@H]6O[C@@H](CO)[C@H](O)[C@H]6O)C(C)(C)C5CC[C@]24C)C3[C@@](C)(O)[C@@H]1OC(C)=O (stereo not given in full) | inactive [at 9.27 µM]
12 | CC(=O)N[C@H]1CCN(c2ccc(C3=NOC(CN[S+](=O)([O-])C(C)C)C3)cc2F)C1 (stereo not given in full) | inactive
13 | CC(=O)O[C@H](C[C@@H](C)[C@H]1C(=O)[C@H](O)[C@@]2(C)[C@@H]3CCC4C(C)(C)[C@@H](O[C@@H]5OC[C@H](O)[C@H](O)[C@H]5O)CC[C@@]45C[C@@]35CC[C@]12C)[C@@H]1OC1(C)C (stereo not given in full) | inactive [at 17.4 µM]
14 | CC1(C(=O)O)CCCC2(C)C1CCC13CC(CCC21)C1(CO)OC31 (stereo not given) | inactive
15 | C[C@H]1C[C@H]2[C@@H]3CCC4=CC(=O)C=C[C@]4(C)[C@@]3(F)[C@@H](O)C[C@]2(C)[C@@]1(O)C(=O)COP(=O)(O)O | inactive
16 | CC(C)C1=CCC(C)(O)C(OC2OC(CO)C(O)C(O)C2O)C1 (stereo not given) | inactive
17 | O=C(/C=C/c1ccc(O)cc1)OC[C@H]1O[C@@H](OC(=O)/C=C/c2ccccc2)[C@H](O)[C@@H](O)[C@@H]1O | inactive [at 17.4 µM]
18 | C[C@@H]1C[C@H](O[C@@H]2O[C@H](CO[C@@H]3OC[C@](O)(CO)[C@H]3O)[C@@H](O)[C@H](O)[C@H]2O)CC(C)(C)[C@H]1/C=C/[C@@H](C)O | inactive [at 17.4 µM]
19 | C=C(C)C1CC2(CO)C(=CC1=O)CCC(O)C2C (stereo not given) | inactive
20 | CCOC(=O)N1CCC(NCCNC(=O)c2ccccc2C)CC1 | inactive

Row | Compound | outcome
21 | Cc1cn2c(N)c(Cl)cc(C(=O)NCC3CCN(CC(C)C)CC3)c2n1 | inactive
22 | C[C@]12CC[C@@H]3c4ccc(O[C@@H]5O[C@H](C(=O)O)[C@@H](O)[C@H](O)[C@H]5O)cc4CC[C@H]3[C@@H]1CCC2=O | inactive
23 | CN1C(=O)c2ccccc2-n2c(nc3ccccc3c2=O)[C@@]12O[C@H]2c1ccccc1 | inactive
24 | COC(=O)C1=C[C@@H](O)[C@@H](O)[C@H](O[C@@H]2O[C@H](COC(=O)/C=C/c3ccccc3)[C@@H](O)[C@H](O)[C@H]2O)C1 | inactive [at 17.4 µM]
25 | CN1Cc2c(N)cccc2C(c2ccccc2)C1 (stereo not given) | inactive
26 | C=CC(C)(O)CC/C=C(/C)C(=O)OC1C(OC2OCC(OC3OC(CO)C(O)C(O)C3O)C(OC3OCC(O)C(OC4OC(C)C(O)C(O)C4O)C3O)C2O)COC(OC(=O)C23CCC(C)(C)CC2C2=CCC4C5(C)CCC(OC6OC(CO)C(OC7OC(CO)C(O)C(OC8OCC(O)C(O)C8O)C7O)C(O)C6O)C(C)(C)C5CCC4(C)C2(C)CC3O)C1O (stereo not given) | inactive [at 4.96 µM]
27 | CC(=O)O[C@H]1[C@H](C)[C@@H](O)[C@H]2[C@@H]1C=C(C(=O)O)[C@H]1C[C@@H]3[C@H]([C@H]21)[C@H]1C(=O)O[C@@H]2CC[C@@]3(C)O[C@]1(O)[C@@H]2C | inactive [at 17.4 µM]
28 | C[C@@H]1O[C@@H](O[C@H]2[C@H](O[C@H]3[C@H](O[C@H]4CC[C@@]5(C=O)C(CC[C@]6(C)C5CC=C5C7CC(C)(C)C[C@@H](O)[C@]7(C)CC[C@]56C)C4(C)C)O[C@H](C(=O)O)[C@@H](O)[C@@H]3O)OC[C@@H](O)[C@@H]2O)[C@H](O)[C@H](O)[C@H]1O (stereo not given in full) | inactive [at 9.27 µM]
29 | C/C=C(\C)C(=O)O[C@@H](C)[C@H]1CC[C@]2(O)C3CCC4C[C@@H](OC5CC(OC)C(OC6CC(OC)C(OC7CC(OC)C(OC8OC(C)C(OC9OC(CO)C(O)C(O)C9O)C(OC)C8O)C(C)O7)C(C)O6)C(C)O5)CC[C@]4(C)C3[C@H](O)[C@@H](O)[C@]12C (stereo not given in full) | inactive [at 9.27 µM]
30 | Nc1nonc1C(=Nc1ccc(F)c(Cl)c1)NO | inactive
31 | C[C@@H]1O[C@@H](O[C@@H]2[C@@H](O)[C@H](O[C@@H]3[C@@H](O)[C@@H](O)[C@H](O[C@H]4[C@H](OC(=O)[C@]56CCC(C)(C)C[C@H]5C5=CCC7[C@@]8(C)C[C@H](O)[C@H](O[C@@H]9O[C@H](C(=O)O)[C@@H](O)[C@H](O)[C@H]9O)[C@@](C)(CO)C8[C@H](O)C[C@@]7(C)[C@]5(C)CC6)OC[C@H](O)[C@@H]4O)O[C@H]3C)OC[C@H]2O)[C@H](O)[C@H](O)[C@H]1O (stereo not given in full) | inactive [at 9.27 µM]
32 | Cc1[nH]cnc1C1CCN(c2nc3cccc4c3n2CCC4=O)CC1 | inactive
33 | Cc1nnc(C(C)C)n1C1CC2CCC(C1)N2CC[C@H](NC(=O)C1CCC(F)(F)CC1)c1ccccc1 (stereo not given in full) | inactive
34 | CC1CCC2C(C(=O)O)=CC3CC(C)(C)CC132 (stereo not given) | inactive
35 | COc1c2c(c(C)c3c1C(=O)OC3)OC1(C)CC(O)C3(O)C(C)(C)OC(=O)CCC3(C)C1C2 (stereo not given) | inactive [at 17.4 µM]
36 | CC(=O)OC1C=C(C(=O)O)C2(CO)CCC(C)C(C)(CCc3ccoc3)C2C1 (stereo not given) | inactive [at 17.4 µM]
37 | CC1CCC2(C(=O)OC3OC(CO)C(O)C(O)C3O)CCC3(C)C(=CCC4C5(C)CC(O)C(O)C(C)(C(=O)O)C5CCC43C)C2C1(C)O (stereo not given) | inactive [at 17.4 µM]
38 | Cc1ncc([N+](=O)[O-])n1CC(O)CN1CCOCC1 (stereo not given) | inactive
39 | C=C1C2=CC(O)C(C)C1(C)CC/C(C)=C/CCC1(C)OC1C2=O (stereo not given) | inactive
40 | COc1cccc(-c2ccc([C@@H](Oc3cc(-c4ccc(C[C@H](N)C(=O)O)cc4)nc(N)n3)C(F)(F)F)cc2)c1 | inactive
